In PubChem BioAssay (NCI):
This is part of a sample that, as a whole, favours compounds with a hit. Of some 79,000 tested, about 15% had one in any assay. Rule as the data show it: active = growth inhibition above about 70%; inactive = the rest.

Experiments:
[1] = NCI Yeast Anticancer Drug Screen. Data for the rad50 strain (AID 155);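 also: 0% = growth of vehicle-only cultures of the same strain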; conditions: S. cerevisiae rad50 strain growth inhibition; at 50.0 µM; stronger effect = higher value
In short: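 DNA repair mutant yeast, compound exposure, growth read-out; inhibition is taken relative to vehicle.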

[2] = NCI Yeast Anticancer Drug Screen. Data for the mec2-1 strain (AID 157); conditions: S. cerevisiae mec2-1 strain, at 50.0 µM, stronger effect = higher value
In short: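 Growth inhibition is read against vehicle-treated controls after compound exposure of the mec2-1 yeast strain, which is defective in DNA damage repair or cell cycle control.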

[3] = NCI Yeast Anticancer Drug Screen. Data for the sgs1 mgt1 strain (AID 161);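 also: 0% = growth of cultures given vehicle only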; conditions: S. cerevisiae sgs1 mgt1 strain, at 50.0 µM, stronger effect = higher value
In short: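 Yeast cells carrying a defined DNA-repair defect were exposed to test compounds. Growth inhibition was measured relative to vehicle-treated controls.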

[4] = NCI Yeast Anticancer Drug Screen. Data for the cln2 rad14 strain (AID 165);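 also: 0% = growth equal to vehicle treated cultures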; conditions: S. cerevisiae cln2 rad14 strain, at 50.0 µM, stronger effect = higher value
In short: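 Growth inhibition, relative to vehicle-treated controls, is the read-out. The test organism is a yeast strain with defined genetic alterations, cln2 rad14.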

[5] = NCI Yeast Anticancer Drug Screen. Data for the bub3 strain (AID 167); conditions: S. cerevisiae bub3 mutant strain, at 50.0 µM, stronger effect = higher value
In short: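 In this screen, a yeast mutant lacking normal mitotic checkpoint function is challenged with compound. Relative growth versus vehicle gives the inhibition value.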

[6] = NCI Yeast Anticancer Drug Screen. Data for the mlh1 rad18 strain (AID 175); conditions: S. cerevisiae mlh1 rad18 strain growth inhibition; at 50.0 µM; stronger effect = higher value
In short: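 Cells of a genetically altered yeast strain, deficient in DNA damage repair, were treated with compound. Their growth was then compared with that of vehicle-treated cultures to give inhibition.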

Measured: growth inhibition

COc1cccc([N+](=O)[O-])c1
inactive: [1] 18.3% | [2] 32.2% | [3] -14.8% | [4] -5.9% | [5] -0.9% | [6] 5.75%

NNC(=S)N/N=C/c1ccco1
inactive: [1] -9.6% | [2] -9.7% | [3] -29.4% | [4] -19.2% | [5] -8.7% | [6] -14.2%

CC1CC(c2ccccc2)=Nc2ccccc2S1 (stereo unspecified)
inactive: [1] 18.2% | [2] 12.9% | [3] 16.2% | [4] 19.5% | [5] 6.5% | [6] -9.4%

CNC(=S)ON1CCCCC1
inactive: [1] 6.65% | [2] 19.9% | [3] -23.3% | [4] -7.95% | [5] -5.95% | [6] -38.5%

CCCCC(C(=O)OCC)C(=O)OCC
inactive: [1] 5.9% | [2] 4.45% | [3] -6.35% | [4] -53% | [5] -2.75% | [6] -3.2%

COc1ccc(N=Cc2ccc(C=Nc3ccc(OC)cc3)cc2)cc1
inactive: [1] 23.2% | [2] 2.25% | [3] 21.3% | [4] -0.95% | [5] 20.1% | [6] 19.9%

CC1O[C@@]2(CC[C@H]3[C@@H]4CCC5=CC(=O)CC[C@]5(C)[C@H]4CC[C@@]32C)C1=O (stereo partly specified)
inactive: [1] -0.55% | [2] 4.95% | [3] 11.4% | [4] -16.8% | [5] 26.9% | [6] 25.9%

CCCCCC(=O)OCC(Br)CBr (stereo unspecified)
inactive: [1] -7.6% | [2] -10.6% | [3] 22.5% | [4] -23.1% | [5] 40.5% | [6] 1.1%

CCN(CC)CCN(CC)CC(=O)Nc1ccccc1Cl
inactive: [1] -14.9% | [2] -29.9% | [3] -1.65% | [4] 4.35% | [5] -3.6% | [6] -14.2%

O=C1OC2(C(F)(F)F)Oc3ccccc3CN2C12CCCCC2 (stereo unspecified)
inactive: [1] 17.6% | [2] 35% | [3] 11.4% | [4] 25.1% | [5] 42.5% | [6] 13.2%

Nc1cc2c(cc1Br)-c1ccc(Br)cc1C2=O
inactive: [1] -6.65% | [2] -6.65% | [3] -0.7% | [4] -30.2% | [5] 21.4% | [6] -5.25%

CN=c1ss/c(=N\C(=S)N(C)C)n1C
inactive: [1] -0.2% | [2] -10.5% | [3] -21.6% | [4] 28% | [5] -11.5% | [6] 6.8%

C/C(=N\NS(=O)(=O)c1ccc([N+](=O)[O-])cc1)c1ccc[n+]([O-])n1
inactive: [1] -19.2% | [2] -18.6% | [3] -13.6% | [4] -2.75% | [5] 2.15% | [6] -34%

CSC(=NCCN=C(NS(=O)(=O)c1ccc(Cl)cc1)SC)NS(=O)(=O)c1ccc(Cl)cc1
inactive: [1] 5.95% | [2] -5.3% | [3] 7.15% | [4] 1.5% | [5] 4.15% | [6] 5.8%

CCC(C)C(C(=O)OCCC[N+]1(C)CCCCC1)c1ccccc1 (stereo unspecified)
inactive: [1] 49.9% | [2] -6.75% | [3] 18.2% | [4] -4.4% | [5] 5.75% | [6] 14%

COC(=O)c1cc(Cl)ccc1Br
inactive: [1] 17.4% | [2] 14.1% | [3] -0.05% | [4] 14.8% | [5] -3.85% | [6] 43%

CN1CCCC2C(c3ccccc3)C(C3=NCCCC3)C(c3ccccc3)CC21 (stereo unspecified)
inactive: [1] -18.9% | [2] -3.2% | [3] -23.1% | [4] -28.6% | [5] -64.9% | [6] -60.4%

CCOC(=O)CCCCCCC(=O)OCC
inactive: [1] 19.1% | [2] 5.35% | [3] 5.05% | [4] 1.95% | [5] 1.1% | [6] 23.4%

CCOC1C[C@H]2C[C@H]3[C@@H]4CC=C5C[C@@H](OC(C)=O)CC[C@]5(C)[C@H]4CC[C@]3(C)C2=C(C)O1 (stereo partly specified)
inactive: [1] 20.9% | [2] 12.7% | [3] 22.9% | [4] 36% | [5] 8.05% | [6] 20.6%

COC(=O)C1=C(C(=O)OC)C2CCCOC2=C(C)C1 (stereo unspecified)
inactive: [1] -1.35% | [2] 12.1% | [3] -6.15% | [4] 41.2% | [5] 14.3% | [6] 7%

O=CC1OC(c2ccccc2)OC1C1OC(c2ccccc2)OC1C=O (stereo unspecified)
inactive: [1] 19.4% | [2] 13.7% | [3] 19.2% | [4] -22.6% | [5] 17.9% | [6] 22.8%

O=C1C(=Cc2cccnc2)C(=O)c2ccccc21
inactive: [1] 26% | [2] 15.3% | [3] 42.4% | [4] 18.9% | [5] 6.7% | [6] 9%

O=C(Nc1ccc(Cl)cc1[N+](=O)[O-])N1CCN(c2ccccc2)CC1
inactive: [1] -8.35% | [2] 21.9% | [3] 29.4% | [4] -10.3% | [5] 44.3% | [6] 28.1%

OC1(c2ccccc2)C(c2ccccc2)=C(c2ccccc2)C(c2ccc(CCCCCCCCc3ccc(C4=C(c5ccccc5)C(O)(c5ccccc5)C(c5ccccc5)=C4c4ccccc4)cc3)cc2)=C1c1ccccc1 (stereo unspecified)
inactive: [1] -20.4% | [2] -3.95% | [3] -7.5% | [4] -28.1% | [5] -23.6% | [6] -9.15%

Nc1ccn(CCOC(=O)c2ccccc2)c(=O)n1
inactive: [1] -2% | [2] -28% | [3] -14.7% | [4] -6.05% | [5] 31.2% | [6] 15.5%

CCC1(C(Cl)(Cl)Cl)C=CC(=O)C=C1
inactive: [1] 13% | [2] 13.3% | [3] -1.85% | [4] 12.8% | [5] 4.7% | [6] -21.1%

COc1cc(C)nc2ccc(Cc3ccc4nc(C)cc(OC)c4c3)cc12
inactive: [1] 6.75% | [2] 6.8% | [3] -3% | [4] -14.2% | [5] 7.4% | [6] 25.6%

CCOC(=O)c1c[nH]c(=S)n(C)c1=O
inactive: [1] -6.6% | [2] -10.2% | [3] -6.65% | [4] -14.1% | [5] 0.4% | [6] 2.1%

COc1ccc(C=O)c(C)c1
inactive: [1] -4.05% | [2] -30.1% | [3] 4.15% | [4] 15.3% | [5] -15.8% | [6] -5.45%

CCCN(CCC)C(=S)S
inactive: [1] 43.1% | [2] 7.95% | [3] 54.1% | [4] 32.7% | [5] 23.2% | [6] 14.4%

O=[N+]([O-])c1ccc(N(CCO)CCO)nc1
inactive: [1] -15.7% | [2] -76.6% | [3] 5.15% | [4] 19.5% | [5] -19.3% | [6] -17.8%

CC(=O)C1=CCC2c3[nH]c4ccccc4c3CCN2C1 (stereo unspecified)
inactive: [1] 17.6% | [2] 4.1% | [3] 20.3% | [4] 25.7% | [5] 1.5% | [6] 18.9%

CC(C)CCN(C=O)c1ccccc1
inactive: [1] 1.7% | [2] 0.7% | [3] 8.05% | [4] 5.5% | [5] -9.5% | [6] 2.15%

O=C(NN1CCCCC1)NN1CCCCC1
inactive: [1] 5.35% | [2] -2.5% | [3] 8.6% | [4] 20.1% | [5] 24% | [6] 18.2%

CCCCCCCCCCCCCCC(CCCCCCCCCCCCCC)c1ccccc1
inactive: [1] 38.4% | [2] -1.25% | [3] 11.6% | [4] -29.4% | [5] -2.65% | [6] 12.2%

CC(C)=C(C)CCC(C)CC(C)O (stereo unspecified)
inactive: [1] -2.9% | [2] -14% | [3] -0.05% | [4] -5.6% | [5] -5.9% | [6] -5.85%

O=C(O)C(Cc1ccccc1)c1ccc(Cl)cc1 (stereo unspecified)
inactive: [1] 38.1% | [2] 27.3% | [3] 43.1% | [4] 20.6% | [5] 41.8% | [6] 25.9%

CCOC(=O)/C=C/SCCCN
inactive: [1] 3.95% | [2] -1.4% | [3] 3.3% | [4] -22.3% | [5] -4.75% | [6] 6.4%

CN1C(c2ccccc2)=C(C#N)C(=O)CC(c2ccco2)N1C (stereo unspecified)
inactive: [1] 4.3% | [2] -4.4% | [3] 4.65% | [4] 10.9% | [5] 11% | [6] 13.1%

N=c1ccc2nc(N)nn(O)c-2c1
inactive: [1] -1.2% | [2] 12.1% | [3] 2.9% | [4] -3.4% | [5] -37.3% | [6] -44%

O=[N+]([O-])c1ccc(N/N=C(/c2ccc(Cl)cc2)c2ccccc2Cl)c([N+](=O)[O-])c1
inactive: [1] -15.8% | [2] 1.2% | [3] -6.25% | [4] -16.8% | [5] 3.35% | [6] 21.4%
